We go through eight molecules from PubChem BioAssay (NCI).

This is part of a sample that, as a whole, favours compounds with a hit. Of some 83,000 tested, about 20% had one in any assay.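 Plates (96-well) were seeded with cells, treated with compound at one concentration, and incubated for 48 hours before percent growth was determined.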 Unmarked numbers belong to inactive results. Activity calls are given as the source filed them. How the source made its calls: active means growth percent below 10; inactive means the rest.

Common to all, as to test: NCI-60 one-dose screen, 48 h (100 = growth as untreated, 0 = no growth, -100 = all killed)
Common to all, as to details: 10 µM unless noted

Assay [1] deals with K-562 leukemia.
Assay [2] has as its system MALME-3M melanoma.
Assay [3] concerns MDA-MB-231 breast.
Assay [4] concerns RXF 393 renal.
Assay [5] has as its system SF-268 CNS.
For assay [6], the system named is SF-295 CNS.
The subject of assay [7] is SF-539 CNS.
Assay [8] concerns UACC-257 melanoma.
Assay [9] concerns M14 melanoma.
Assay [10] relates to HCT-15 colon.
The test system of assay [11] is HT29 colon.
The test system of assay [12] is SNB-75 CNS.
The subject of assay [13] is SNB-19 CNS.
For assay [14], the system named is U251 CNS.
The subject of assay [15] is PC-3 prostate.
The subject of assay [16] is SK-MEL-5 melanoma.
Assay [17] relates to UACC-62 melanoma.
For assay [18], the system named is LOX IMVI melanoma.
The subject of assay [19] is SK-MEL-28 melanoma.
In assay [20] the test system is SK-MEL-2 melanoma.

For `CNC(=O)c1cc(-c2ccc(NC(=O)Nc3ccc(N4CCN(C)CC4)c(C(F)(F)F)c3)cc2)nc2cccnc12`, the growth in [1] is -56.9% (active); in assay [2] it was -85.5% (active); in [3] it was -78.4% (active); in assay [4], -78.3% (active); in [5] it was -71.3% (active); in assay [6], -94.5% (active). Besides, the growth was -89.2% (active) in assay [7]; -94.3% (active) in assay [8]; -94.2% (active) in assay [9]; -79.5% (active) in assay [10]; -89.3% (active) in [11]; -83.1% (active) in [12]. For the same molecule, the growth in assay [13] is -79.4% (active); in [14], -94.2% (active); in [15] it was -90.6% (active); in [16], -96.6% (active); in assay [17], -83.8% (active); in assay [18], -92.5% (active). The growth in assay [19] is -92.2% (active); in [20], -80.7% (active).
For `c1ccc2c(NCCCn3ccnc3)c3oc4ccccc4c3nc2c1`, the growth in assay [1] is 5.89% (active); in assay [2], 1.01% (active); in assay [3], -10% (active); in [4], -33.3% (active); in assay [5] it was 10.7%; in assay [6], 5.7% (active). The growth is 4.46% (active) in assay [7]; 16.4% in assay [8]; 2.76% (active) in assay [9]; -6.93% (active) in assay [10]; -24% (active) in [11]; 17.8% in assay [12]. Besides, the growth is 11.9% in assay [13]; 17.9% in assay [14]; 5.76% (active) in [15]; 9.52% (active) in [16]; -14.9% (active) in [17]; -61.6% (active) in assay [18]. The figures for the growth in assay [19] and in assay [20] were 9.69% (active) and -27.2% (active), respectively.
Consider `COc1cccc(-c2nn(-c3ccccc3)cc2-c2ccnc(N3CCN(C(=O)Nc4ccc(F)cc4)CC3)c2)c1`, for which the growth is 30.8% in assay [1]; 76.7% in [2]; 52.6% in assay [3]; 63.4% in assay [4]; 85.3% in [5]; 64.8% in assay [6]. The growth is 66.9% in assay [7]; 85.8% in assay [8]; 32.4% in assay [9]; 35.8% in [10]; 70% in [11]; 66.5% in assay [12]. The growth is 64.5% in assay [13]; 67.4% in [14]; 44.3% in [15]; 42.5% in assay [16]; 43.8% in assay [17]; 59% in assay [18]. Moreover, the figures for the growth in [19] and in [20] were 69.6% and 51.1%, respectively.
For `Nc1c(C(=O)Nc2ccc(Cl)cc2)sc2nc(-c3cnccn3)cc(-c3cccs3)c12`, the growth in assay [1] is 40.5%; in assay [2], 91.2%; in assay [3], 72.9%; in [4] it was 61.5%; in [5], 47.2%; in assay [6] it was 59%. Moreover, the growth in assay [7] was 12.2%; in assay [8], 81.5%; in [9], 89.2%; in assay [10] it was 62.5%; in assay [11], -10.3% (active); in [12] it was 14.2%. The growth was 49.1% in [13]; 17.9% in assay [14]; 54.3% in assay [15]; 76.5% in [16]; 69.5% in [17]; -16.8% (active) in [18]. For the same molecule, the growth in [19] is 64.8%; in assay [20] it was 85.4%.
Turning to `COc1ccc(-c2nn3c(-c4ccccc4F)nnc3s2)cc1`, the growth in assay [1] was 18.7%; in [2], 66.1%; in assay [3], 41.1%; in [4], 68.4%; in assay [5], 74.2%; in assay [6], 58.5%. Moreover, the growth in [7] was 59.3%; in assay [8], 86.4%; in assay [9], 34.8%; in [10], 31.5%; in assay [11], 39.3%; in assay [12] it was 66.3%. The growth in assay [13] is 73.2%; in [14], 55.7%; in [15], 83.1%; in assay [16], 64.4%; in [17] it was 51.1%; in assay [18], 60.3%. The growth was 59.4% in [19] and 30.5% in assay [20].
Turning to `C=CCSc1ccc2c(c1)C(N1CCNCC1)=Nc1ccccc1O2`, the growth in [1] was 29.3% [8.25 µM]; in [2], 86.6% [8.25 µM]; in [3], 77.8% [8.25 µM]; in [4], 63% [8.25 µM]; in [5], 74.8% [8.25 µM]; in assay [6], 85.1% [8.25 µM]. In addition, the growth in assay [7] was 74.1% [8.25 µM]; in [8], 83% [8.25 µM]; in assay [9], 83.4% [8.25 µM]; in assay [10], 85.3% [8.25 µM]; in [11], 44.2% [8.25 µM]; in [12], 79.8% [8.25 µM]. The growth in [13] was 82.7% [8.25 µM]; in assay [14] it was 61.3% [8.25 µM]; in assay [15], 66.9% [8.25 µM]; in [16], 85.5% [8.25 µM]; in [17], 91.6% [8.25 µM]; in assay [18] it was 51.5% [8.25 µM]. Also, the growth in assay [19] was 80.3% [8.25 µM]; in [20] it was 92.3% [8.25 µM].
As for `COc1cc(-c2ccc3ncnc(NC(C)c4ccccc4)c3c2)cnc1OC` (stereo not given), the growth in assay [1] was 76.3%; in [2], 56.3%; in assay [3], 36.1%; in [4], 26%; in assay [5], 44.9%; in assay [6], 37.1%. The growth in assay [7] is 47.2%; in [8], 78.8%; in assay [9], 68%; in assay [10] it was 52.9%; in assay [11], 65%; in [12] it was 32.8%. The growth in assay [13] was 48.7%; in [14] it was 63.4%; in assay [15], 29.5%; in assay [16], 74.4%; in assay [17], 63.4%; in assay [18], 34.4%. Also, the growth in assay [19] was 60.9%; in assay [20], 47.3%.
`C[C@@H](Nc1c(C#N)cnc2ccc(-c3cnc(N)nc3)cc12)c1ccccc1`: the growth in assay [1] is 16.2%; in assay [2] it was 8.07% (active); in [3], 17.9%; in assay [4], -4.27% (active); in assay [5], 16.5%; in [6], 2.02% (active). For the same molecule, the growth is 3.05% (active) in assay [7]; 33.5% in [8]; 21.3% in assay [9]; 9.79% (active) in assay [10]; 18.7% in assay [11]; -13.2% (active) in [12]. Moreover, the growth in [13] is 26.3%; in [14], 18.1%; in assay [15], 10%; in [16], -74.2% (active); in assay [17], -9.74% (active); in assay [18], 11.7%. Besides, the growth in [19] is 20%; in [20] it was -42.5% (active).
